PubChem BioAssay AID1159506 (National Center for Advancing Translational Sciences (NCATS), 2015)
Whole data set: some 59,000 sequences, median the read-out near -0.00055, cut for the lowest 2% near -2. Shown is part of a subset that was picked to be rich in the lowest values.

assay: Identification of proteins required for the processing of the EWS-FLI1 nascent transcript; conditions: TC32 Ewing sarcoma NR0B1-luc vs CMV-luc (EWS-FLI1 target promoter against control promoter), 48 h; screened at 20 nM (by protocol);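 also: robust z of luciferase light less the median z of siRNAs with the same seed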
Method in brief: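 Parallel TC32-NR0B1-luc and TC32-CMV-luc reverse transfections with 20 nM siRNA in RPMI-1640/10% FBS, luciferase measured 48 h later. Seed-adjusted z-scores from normalized, z-score-MAD transformed data; AllStars negative and siGL4 controls on each plate.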

Sequence | seed-corrected z-score
UCCUUUUCCACGACCAUCG against CCR2 | -1.29
AAAACAUACAUUGACUUGC against LINC01098 | -0.153
UAGUUGUCCUUCAUAAUUC against CCDC67 | -2.53
UCAGUGCACGCAACUGUGU against TNXB | 0.0625
UACUUGUUGAGUGUCUCAG against CXCR1 | -1.52
AUAAGAACAACAAAUACAC against C2CD4A | 0.789
UCUAGAUCACCAAACAUCA against OR1N1 | 0.571
UCCACGUCAAAUUUAUCCC against SPAG1 | 0.232
UCUUGAUAAGAGACCAGCU against PRR3 | 0.373
UAUCUUAUUUCAUCGUUUC against PTGS1 | -0.545
UCGUCUAAAAUGACUAACG against SACS | 0.485
AAAGUCAUCAGCAAUUUGG against OR10G8 | -1.41
UUGAAGACCACGUACAUGG against SLC35D3 | -0.373
UACUAGAGCAGUGUCUGAG against DNPH1 | 0.502
AUGUGGGUAAAAACUUGCU against NGRN | -2.09
UGGAGGUUAUGAUCAUUCC against OR51B6 | -2.91
UGAUUAACCAGUACUGAUG against C5orf42 | 0.83
UCAGUGACAACAUCACGGC against PPP2R5D | 0.201
AUAGCAGUCAACAUCGUAG against TMED3 | -2.8
AAAGAUAUCAGGCACCCAG against GABRR3 | 0.633
AUGUUUGACAUUGUCCACG against KPNA2 | -2.38
UAUUGUAGAUUGAACAGCC against NSMCE2 | 0.561

Sequence | seed-corrected z-score
UUAUCUGGAAUGAACAAUG against PHF3 | -0.486
UUGAGUAAGAGAUGGACCC against ZNF184 | -0.444
UCUUUCUUUAGUCUGAGUG against NMUR2 | 0.78
UAGGUAACCAUAGUACUCA against ISY1 | -2.1
AACGAAACAAACUUGGUCC against NGEF | 0.943
UUUCGUAACCCUUCUGGGC against GNPTAB | 0.263
ACUGUUAUUCUUACGCUGG against CUL3 | -0.643
UACAUGAAAAGCAAGGCUG against OR6B3 | 0.504
AUCAUUCACAGGGAGGUCC against OAZ2 | 1.3
UUAGAGCUACUGAACUGCC against DHX58 | 0.739
UCAUGUAAUCUAGCGAUCG against ENTHD1 | 0.768
UUCAGCAUCACGAACAUCC against SRSF10 | -1.61
UUUGUCUCAAGAAUUAUCA against SPTSSA | 0.0457
UAGGAAAUCAUCUCCCUCC against TMEM169 | -3.9
AAUAGAACAAGGACAGGAC against SAYSD1 | -1.61
UCUAGGACAGCUCUUAUCC against EDEM3 | 0.599
AAUGGGAAAAGAAUUGCUU against IGFBP7-AS1 | 0.0752
UAUCUUCACUGGGUUCAUG against IRF6 | 2.07
UUCGAAUAGUAGAAAGUCG against ABCB5 | 0.0668
UUUGGUAGAAAAUUGCAGA against FJX1 | -0.707
UAAUGUCUAAGGAAGAUUU against ZBTB8A | 0.693
UUAAAGACUCGGUUCACUG against PLXNA3 | -1.44

Sequence | seed-corrected z-score
UUCUUUAUCUCGAUGAUGC against FAM117B | -3.46
AAGCUGAUAAUAGGCUUUC against DNAJA3 | -0.565
AAAUCAACCAAUUAAAGUC against LOC403323 | 1.01
AAAUGGUCCAGAAUCCAGC against FOXN2 | 0.634
UUCUGGAUAAACAUAUUCC against MCU | -0.133
UAGGUGAAGAUCUUGUUUC against COMMD10 | -0.785
UUCUGUACGCAGGUGAUUG against COL1A1 | 0.0612
UCUAGACCUAUGGACAGUC against WDFY2 | -0.0809
UCCGCGUAUAAAUAGGUGC against RSPH1 | -0.487
AAAAUAAUCGAUGUGAUUU against FOXI3 | -0.41
AAGUCUGCGAUUAAAGCUG against DTNBP1 | -2.27
AUGACAAUCACAUUCCUCU against AKR1B10 | 0.0562
UAUGAAUCCAGAUUGAACU against CXCL1 | 0.898
AUCUCUUCCACUUCCGAGG against SMARCB1 | -2.19
AAGCUUCUUAACUUCAUUC against RPL14P1 | -3.84
UUGAUUCUCGGGUCUUUGG against FAM71F2 | -12.6
AACCUGUCAAUUAUCACUG against EBF1 | 0.337
UUGUUGUAAAGCACGAUGU against CHRNB4 | -0.439
UUUUUCUCGAUCUGCUUCC against CCDC64 | -2.13
UUUGGUGAUAGGGUGCUCG against C5orf60 | -3.47
UACAUAGAAGGUGUUGGGC against CD81 | 0.0377
GUUACAUACCUUUUUCUCU against GTF2H2B | 0.209

Sequence | seed-corrected z-score
UCCAUAAUCUGUUUCGCUG against INTS4 | -1.43
UACGCGGGCAAACUUCUCC against LRRC14 | 0.0562
UCCUCUGUAACCACACUCG against GPT2 | -0.193
UUGAAGUUUUCAAUUGUGC against CYSLTR2 | -0.797
UUCUCGUCUAGUUUGCAUC against SH3RF3 | 0.155
ACUGGAACAAGAACCGUCC against PDIA5 | 0.508
UUGGGUCCGACAGUGAAGA against FAAP20 | 0.502
UUUCCGUCUGUCUUCUUCC against DCAF4 | 0.00663
UUGGGUAUUGUUCUUGACU against SNRPD2 | -2.58
AGCUAUAUUAUUCACAGCC against BTF3L4 | -0.0759
AGACAUAACACCUUCUUCA against RPL10A | -2.86
UGAGUUUCAUCAUAGUCUG against BMX | -4.87
UUGGUUGCAAAGGAACUCC against NAB1 | -2.58
UACAUUGUGAGAUCCCUGG against C17orf78 | -2.15
UCAGUUUCCUCGCCGACUC against SH3BP5L | -2.66
AUUGAUGUAUGACUCUUCC against DDX55 | -0.91
AAGGUAGGCAAAAUUAUCC against GALNT16 | 1.35
AACGGAACCUGUGAGAUCC against LARS2 | -0.262
AAGGUGUUCACGUAGGCUG against CLN3 | -2.78
UUCUGUGGAAGAUUUCUGG against TOP3A | -0.163
UAUGUACUUCUGACAAGUC against RNF125 | 0.00921
UUUAUGGAUCUAAUUGUCG against CBWD1 | 0.289

Sequence | seed-corrected z-score
UUCGGUGUCAAUAACUGUG against BCAS3 | -1.77
AAGGAAAUUAGGAUAAUAG against FAM217B | 0.732
UGCUCUUUUGCUUACGUGG against GAB1 | -1.74
UUAGCUUCCUCCAAAAUGC against LOC342293 | 1.1
AAGAAUUCCAUACAUCUUC against ACKR1 | -0.0448
UACCGGUCGAGGCUGAUCA against HRH2 | -2.03
UCUCCUCAAAGCACCAGCC against LOC653712 | -0.019
UGCUUGCGAACAAACAGCC against SCD5 | 0.624
UCGUGGUCUUCUAUUGUUC against GRB14 | -0.556
AUCUGAGUGGAAAAAGUCC against AHNAK2 | 0.0875
UCCCAGACUUUGACCAUGC against WDR38 | -2
UAACCUUCAACUCGCUGCC against NYNRIN | -1.01
UAUCUUGAUCUGCCUCUCC against HOXB6 | 0.291
UACGAUCAUUGCACUGUCC against FBN1 | -0.21
UGAAUGUCAAUGUCGUAUG against PCDHB1 | -0.133
UGAGUUUCAGGUUCUCCGG against CAB39L | -2.64
UGACUUAUGAACAUCAAAG against KLHL31 | -1.09
UUAUUGUUCUUUCGGAUCC against SELP | 0.564
AUUCAUAUAGUUUUUCUCC against ZNF585B | 0.297
AAUUCUUCAAAACUAACUU against S100G | 0.467
UUCACGACGAUGAUUCCCU against DYNLRB1 | -0.1
UGAACUUGCACACUUGAGU against KLK7 | 0.253

Sequence | seed-corrected z-score
UCGUAGGCAAGGUAAGUAG against MUCL1 | -0.0888
UGAGCCUUGAGUGCACUGG against LOC729047 | 0.713
UGCAUAGACAGAUUAAGCC against SEC22A | -0.0597
UUGGUGGAUAUACUCAAUC against EXO5 | -2.07
UGCGGAUACAGAUCACUCC against WDR87 | -2.28
UUCAGCAUAAAGACUGAUC against VPS41 | -0.683
UUUAGUUCCAGUGCCUUAG against CCDC151 | 0.491
AUCACUCUCACAUACAUGG against RCAN1 | -0.288
UGGUGUAACUUCAACAUCG against ATP13A4 | -2.09
UCUGCUGAUAGCAAUGGGC against ZNF512B | -2.13
UCUGUUUGAUGUUAGGUUG against PACS1 | -0.0479
UAGGGUCAUCGAGAGGUUC against MAML3 | -2.49
UUCGGCACCAUUCACAGAG against FAM57A | 0.0703
AUGAUGUUCACGAUGAUGG against SYT7 | -2.72
UUGCGUUCAGGAAUAUCCG against MARK3 | 0.476
ACAAUUUCAAGCUCCUGUC against MAGOHB | -1.58
UUUCAUUCGGUGAAAGUCC against MTFR1L | -0.547
UACAUUCUUGGUUUCAACC against LOC729860 | 1.84
UGUUGUUCUUGACUGACUG against SNRPD2P1 | -4.32
UCUUGUUCCACCACGUCUC against GRID2 | 0.102
UCCGUUUUCCACGUAGUGC against FRMD1 | -0.836
AAUACCUCAACAUUGAUCC against LILRA6 | 0.22
